Hits are enriched below; roughly 12% of the tested compounds scored in any of these assays.
BAZ2B block: blocks human BAZ2B. Q9UIF8. AlphaScreen BAZ2B-H3K14Ac peptide displacement. 360,000 tested, 4.4% active. Potency, µM (highest dose often 114 µM), hits mostly inhibitors; also: nearly all actives have a fitted effect of over 60% in size
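Multi-concentration screen (max 110 uM) measuring displacement of acetylated histone H3 peptide from BAZ2B by AlphaScreen, using 50 nM protein, 50 nM peptide and 10 ug/mL streptavidin donor plus Ni-chelate acceptor beads.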
JMJD2A Tudor inh: inhibitors of human JMJD2A Tudor domain | 390,000 tested, 4.4% active | Potency, µM (top dose mostly 114 µM), most hits filed as inhibitors | AlphaScreen JMJD2A-Tudor / H3K4me3 peptide binding | O75164; also: nearly all actives have a fitted effect of over 50% in size
Target sequence (O75164 whole entry, looked up, the tested form may be a part): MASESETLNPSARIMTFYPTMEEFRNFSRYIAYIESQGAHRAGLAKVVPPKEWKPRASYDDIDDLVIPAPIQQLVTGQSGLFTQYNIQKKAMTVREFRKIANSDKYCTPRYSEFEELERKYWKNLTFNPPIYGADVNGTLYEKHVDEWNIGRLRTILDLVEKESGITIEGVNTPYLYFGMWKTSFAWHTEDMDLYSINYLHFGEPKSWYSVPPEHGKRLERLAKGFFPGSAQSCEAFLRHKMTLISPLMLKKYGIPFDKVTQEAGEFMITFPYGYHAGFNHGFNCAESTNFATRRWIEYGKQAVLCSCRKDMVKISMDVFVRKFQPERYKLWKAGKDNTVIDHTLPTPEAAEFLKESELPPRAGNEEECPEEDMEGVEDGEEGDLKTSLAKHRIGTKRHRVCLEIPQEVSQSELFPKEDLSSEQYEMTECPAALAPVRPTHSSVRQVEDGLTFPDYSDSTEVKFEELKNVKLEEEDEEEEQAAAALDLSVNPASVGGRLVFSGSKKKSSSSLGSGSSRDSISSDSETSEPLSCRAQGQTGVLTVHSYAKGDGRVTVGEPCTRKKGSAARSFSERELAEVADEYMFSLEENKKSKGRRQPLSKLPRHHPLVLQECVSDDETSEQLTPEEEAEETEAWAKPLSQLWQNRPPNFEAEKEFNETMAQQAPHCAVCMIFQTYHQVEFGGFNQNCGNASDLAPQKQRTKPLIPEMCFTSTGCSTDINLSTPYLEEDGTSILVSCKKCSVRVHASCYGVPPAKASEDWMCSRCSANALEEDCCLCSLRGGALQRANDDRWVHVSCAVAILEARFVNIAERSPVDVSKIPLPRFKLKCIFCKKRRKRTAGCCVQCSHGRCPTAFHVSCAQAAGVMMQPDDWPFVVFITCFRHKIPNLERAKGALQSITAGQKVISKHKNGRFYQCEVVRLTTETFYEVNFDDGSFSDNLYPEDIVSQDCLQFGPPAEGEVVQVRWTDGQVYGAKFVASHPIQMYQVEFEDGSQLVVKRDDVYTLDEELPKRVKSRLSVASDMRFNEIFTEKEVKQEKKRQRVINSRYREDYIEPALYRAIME
HP1b chromo inh: blocks HP1-beta chromodomain binding to methylated histone tails; Potency, µM (top dose mostly 114 µM), most hits filed as inhibitors; AlphaScreen HP1-beta / biotin-H3K9me3 peptide binding; P83916; 390,000 tested, 0.56% active; AID 540317; also: nearly all actives have a fitted effect of over 70% in size
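HP1-beta protein (50 nM final) preincubated 30 min at room temperature with biotinylated H3(1-18)K9me3 peptide (50 nM) in PBS pH 7.4, 0.01% Tween-20, then compound added for 30 min. AlphaScreen streptavidin donor/nickel chelate acceptor beads (10 ug/mL final), 30 min dark, luminescence read.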
PI5P4Ka inh: PI5P4K alpha (human) kinase inhibition | PI5P4Kalpha enzyme, ADP-Glo luminescence, 60 min; stronger effect = lower value | max response, % | 330,000 tested, 1.2% active | AID 652105; active = max response of -50% or lower; inconclusive = between -30% and -50%; inactive = -30% or higher; also: value at the top dose of about 77 µM
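qHTS, 1536-well: enzyme/substrate mix, compound by pin tool, 5 microM ATP final; RT 60 min; ADP-Glo reagents 1 (45 min) then 2 (30 min); luminescence.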
G9a block: blocks human histone lysine methyltransferase G9a | Q96KQ7 | G9a H3K9 monomethylation, AlphaScreen, 2 h | Potency, µM (titrated, usually from 102 µM), usual class: inhibitors | 350,000 tested, 8.8% active | AID 504332; also: nearly all actives have a fitted effect of over 75% in size
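Using a bead-based AlphaScreen, monomethylated H3K9 product from 2 h room-temperature reactions (G9a 20 nM, peptide 500 nM, SAM 20 uM) was detected with 0.5 ug/mL rabbit anti-H3K9me1 antibody.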
PLK1 PBD inh: PLK1 (human) polo-box domain binding inhibition; P53350; Plk1 PBD binding of FITC phosphopeptide, fluorescence polarization; Potency, µM, usual class: inhibitors; 360,000 tested, 2.8% active; AID 720504; also: series mostly up to about 57 µM; nearly all actives have a fitted effect of over 65% in size
JMJD2E inh-1: blocks human JMJD2E demethylase activity; AID 493212; JMJD2E demethylase, FDH-coupled NADH fluorescence; 130 tested, 89% active; shares compounds with BAZ2B block; Potency, µM (doses to about 57 µM), usual class: inhibitors
ME-1 growth: ME-1 cell growth inhibition. shares compounds with BAZ2B block. ME-1 cell proliferation, ATP luminescence, 48 h. Potency, µM (highest dose often 56.1 µM), most hits filed as inhibitors. 140 tested, 20% active. AID 504370
JMJD2E inh-2: confirmation of inhibitors of human JMJD2E demethylase | shares compounds with JMJD2A Tudor inh | Recombinant JMJD2E, FDH-coupled NADH fluorescence (FDH is formaldehyde dehydrogenase) | Potency, µM (series often up to 56.8 µM), actives largely listed as inhibitors | 140 tested, 93% active | AID 2677
FDH inh: blocks Pseudomonas putida formaldehyde dehydrogenase, flagging JMJD2E artifacts | Potency, µM (highest dose often 56.7 µM), hits mostly inhibitors | 140 tested, 10% active | shares compounds with JMJD2A Tudor inh | FDH enzyme assay, NADH fluorescence kinetic | AID 2680
JMJD2E MALDI inh: human KDM4E demethylase inhibition | 45 tested, 90% active | shares compounds with JMJD2A Tudor inh | Potency, µM, hits mostly inhibitors | recombinant JMJD2E demethylation, MALDI-TOF-MS | AID 2688;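 active = compounds whose IC50 for blocking JMJD2E demethylation is below 100 µM; inconclusive = dose dependent effect but IC50 above 100 µM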
Hits are given with their value; . = inactive; ? = inconclusive; / = not tested or not shown; ! = not confirmed by another sample; [ ] = remark or other dose. Unless noted, calls follow the shape of the dose curve; as a rule, active = well fitted curve in the direction sought with a large enough effect; inconclusive = small, poorly fitted or top-dose-only effect, or another doubt; inactive = no such curve, though single readings can be large; an effect the other way counts as inactive or inconclusive.

SMILES	BAZ2B block	JMJD2A Tudor inh	HP1b chromo inh	PI5P4Ka inh	G9a block	PLK1 PBD inh	JMJD2E inh-1	ME-1 growth	JMJD2E inh-2	FDH inh	others
NC(=O)c1ccnc2c(O)cccc12	1.8µM	22µM	.	/	.[0.501 µM]	/	3.2µM	/	?	.
Oc1ccc(/C=C/c2ccccc2F)c2cccnc12	/	?	/	/	/	/	11µM	/	5.8µM	.	JMJD2E MALDI inh=37
Oc1cccc2c(-c3nn[nH]n3)ccnc12	3.2µM	13µM	.	/	.[12.7 µM]	/	18µM	/	10µM	.	JMJD2E MALDI inh=18
CC(=O)OC1CCC2(C)C3CC(=O)C4(C)C(CC5OC6(CCC(C)CO6)C(C)C54)C3CC[C@H]2C1 (stereo partly drawn)	/	/	/	/	.[2.33 µM]	/	/	/	/	/
CN(CC(=O)Nc1ccccc1Cl)C(=O)Cn1cnc2ccc(Cl)cc2c1=O	.	?	.	.	.[12.7 µM]	.	/	/	/	/
CCCc1nc2ccccc2n2c(-c3ccccc3)c3c(=O)n(C)c(=O)n(C)c3c12	.	.	.	/	.	/	/	/	/	/
CCc1ccc(CNC(=O)CN2C(=O)c3cccnc3Oc3ccc(C)cc32)cc1	.	.	.	/	.	/	/	/	/	/
CN(C)c1ccc(-c2cc(O)c3ncccc3c2)cc1	.	?	.	/	.[12.7 µM]	/	16.2µM	/	16.2µM	.
COc1ccc(Cl)cc1NC(=O)CSc1nnc(CNC(=O)c2cccs2)o1	.	.	.	.	.	?	/	/	/	/
CCS(=O)(=O)N1Cc2ccccc2CC1C(=O)Nc1ncc(C)s1 (stereo not drawn)	.	.	.	.	.	.	/	/	/	/
O=C(OCC1OC(OC(=O)c2cc(O)c(O)c(OC(=O)c3cc(O)c(O)c(O)c3)c2)[C@@H](OC(=O)c2cc(O)c(O)c(OC(=O)c3cc(O)c(O)c(O)c3)c2)C(OC(=O)c2cc(O)c(O)c(OC(=O)c3cc(O)c(O)c(O)c3)c2)C1OC(=O)c1cc(O)c(O)c(OC(=O)c2cc(O)c(O)c(O)c2)c1)c1cc(O)c(O)c(OC(=O)c2cc(O)c(O)c(O)c2)c1 (stereo partly drawn)	/	/	/	/	?	/	/	22µM	/	/
CC(=O)Oc1cc(-c2coc3cc(OC(C)=O)c(OC(C)=O)c(OC(C)=O)c3c2=O)cc(OC(C)=O)c1OC(C)=O	/	/	/	/	.[2.33 µM]	/	/	.	/	/
Cc1ccc(-c2csc3ncnc(SCC(N)=O)c23)cc1	.	.	.	.	.	.	/	/	/	/
C[C@@H]1CN([C@@H](C)CO)C(=O)CCCn2nncc2CO[C@@H]1CN(C)S(=O)(=O)c1cccc(C#N)c1	/	/	/	.	/	.	/	/	/	/
COc1ccc(C2/C=C\CN(S(=O)(=O)c3ccc(C)cc3)C(C)C(=O)N2Cc2ccc(F)cc2)cc1 (stereo not drawn)	/	.	.	/	/	/	/	/	/	/
Oc1cccc2cc(C3CC3)cnc12	/	/	/	/	/	/	20µM	/	20µM	.
Cc1cnc2c(O)cccc2c1	/	/	/	/	/	/	?	/	?	.
Cn1ccc2cc(S(=O)(=O)N3CCN(S(=O)(=O)c4c(F)cccc4F)CC3)ccc21	/	.	/	/	/	/	/	/	/	/
C=CN1CCCC1=O	/	/	/	/	/	/	/	.	/	/
O=C(Cn1ncn2c(cc3sccc32)c1=O)NCCc1ccccc1	.	.	.	/	.	/	/	/	/	/
Cc1nc2nc(SCC(=O)N(C)Cc3ccccc3)nn2c(C)c1Cc1ccccc1Cl	.	.	.	/	.	/	/	/	/	/
CCOc1ccc(C(NC(=O)CC)c2c(O)ccc3ccccc23)cc1 (stereo not drawn)	.	.	.	.	?	.	/	/	/	/
COC/C=C/C1=CC2=CC(=O)C(C)(OC(=O)c3cnc4ccccc4n3)C(=O)C2=CN1C1CCCCC1 (stereo not drawn)	?	/	/	/	40µM	/	/	/	/	/
CC/C(=C(\c1ccccc1)c1ccc(OCCN(C)C)cc1)c1ccccc1	35µM	45µM	?	.	19µM!	.	/	24µM	/	/
CN(C)c1cnc2c(O)cccc2c1	/	/	/	/	/	/	20µM	/	18µM	.
SMILES	BAZ2B block	JMJD2A Tudor inh	HP1b chromo inh	PI5P4Ka inh	G9a block	PLK1 PBD inh	JMJD2E inh-1	ME-1 growth	JMJD2E inh-2	FDH inh	others
CCNC1=C(Cl)C(=O)c2ccccc2C1=O	35µM	50µM	?	.	?	.	/	?	/	/
c1ccc(CSc2ccc(-c3ccccn3)nn2)nc1	4.5µM	?	.	.	.	.	/	?	/	/
COC(=O)c1ccc(O)c2ncccc12	/	/	/	/	/	/	20µM	/	20µM	.
COc1ccc(-c2csc(N)n2)cc1	.	.	.	.	?	.	/	.	/	/
Nc1nc(-c2ccccc2)c(N=Nc2ccc(Cl)cc2)s1	?	?	?	.	2µM	?	/	.	/	/
Oc1ccc(/C=C/c2ccccc2)c2cccnc12	/	?	/	/	/	/	10µM	/	4.1µM	.	JMJD2E MALDI inh=24
